Experimental findings from PubChem BioAssay (NCATS) are described below.

Where “and” joins values, the source holds several entries; their conditions need not be identical. Equal values may be shown once. Inconclusive results are not listed. The source holds several records for some structures; these can differ, active in one and inactive in another. Calls of active or inactive are those of the source. Unless noted, calls come from the whole dose curve.

The target of assay [1] is Androgen receptor (Homo sapiens) (UniProt P10275). Description: qHTS assay for small molecule antagonists of androgen receptor signaling (AID 588516; active = well fitted curve in the direction sought with a large enough effect in the signal ratio, with a control signal flat, not every such curve was filed as active; the % refers to the signal ratio; note: potency is the fitted concentration of half-maximal effect). A digest of the protocol:
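HEK293 AR-UAS-bla cells, 10% dialyzed FBS medium; cpd titration + R1881 10 nM final, 16 h 37 C; CCF4 2 h RT; FRET ratio; IC50/efficacy via Hill fit.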

In assay [2] the target is Bile acid receptor (Homo sapiens) (UniProt Q96RI1). Description: qHTS assay for small molecule antagonists of farnesoid X receptor signaling (AID 588526). Note: % is set by controls: 0 for no effect and ±100 for the full control effect. The method, boiled down: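 Beta-lactamase reporter antagonist mode: HEK293T FXR-UAS-bla cells, titrated compound, CDCA stimulation, 16 h 37 C, CCF4 dye 2 h RT. Data normalized to CDCA 50 uM and DMSO; Hill-fit IC50.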
(In general: In qHTS, concentration-response curves come from the screen itself.)

The target is the same in assay [3]. As to the kind of experiment: qHTS assay for small molecule agonists of farnesoid X receptor signaling (AID 588527).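 Note: 0% = vehicle basal and 100% = reference agonist.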 The settings on record: HEK293T FXR-UAS-bla, beta-lactamase ratio, 16 h; stronger effect = higher value. The method, boiled down:
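Agonist-mode beta-lactamase reporter in GeneBLAzer FXR-UAS-bla HEK293T cells, titration up to 92 uM, 16 h exposure at 37 C, CCF4 fluorescence. Response scaled to DMSO (0%) and 100 uM chenodeoxycholic acid (100%), then Hill-fitted for EC50 and efficacy.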

The target of assay [4] is Peroxisome proliferator-activated receptor delta (Homo sapiens) (UniProt Q03181). As to the kind of experiment: qHTS assay for small molecule agonists of peroxisome proliferator-activated receptor delta signaling (AID 588534).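 Note: 0% = DMSO basal wells and 100% = positive control agonist at 10 µM.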 A digest of the protocol:
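Cells carrying a PPAR-delta beta-lactamase reporter were treated with compounds for 18 h at 37 °C in agonist mode. CCF4 fluorescence was read after 2 h; EC50 and efficacy from Hill fits.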

The nature of assay [5]: qHTS assay for small molecule antagonists of peroxisome proliferator-activated receptor delta signaling (AID 588535; active = well fitted inhibition curve with a large enough effect in the signal ratio, with a control signal flat, not every such curve was filed as active; the % refers to the signal ratio;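 for max response: cells co-treated with a PPAR-delta agonist as stimulator during compound exposure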). To be noted: HEK293T PPARd-UAS-bla, beta-lactamase FRET ratio, 18 h; 460 nm channel. The method, boiled down: (§1)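 HEK293T PPAR-delta-UAS-bla cells, 4000/well, 2% charcoal/dextran FBS; 5 h 37 C; cpd titration; 18 h 37 C; CCF4 2 h RT; FI 460/530 nm; Hill fit → IC50, efficacy.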

The target in assay [6] is Peroxisome proliferator-activated receptor delta (Homo sapiens) (UniProt Q03181). The description is as above. A digest of the protocol: as §1
Assay [7] addresses Peroxisome proliferator-activated receptor gamma (Homo sapiens) (UniProt P37231). As to the kind of experiment: qHTS assay for small molecule agonists of peroxisome proliferator-activated receptor gamma signaling (AID 588536; active = well fitted curve in the direction sought with a large enough effect in the signal ratio, with a control signal flat, not every such curve was filed as active; the % refers to the signal ratio;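 note: 0% = DMSO basal wells and 100% = rosiglitazone at 2 µM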). The method, boiled down: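 Ratiometric blue/green fluorescence (405 nm excitation; 460 and 530 nm emission) from CCF4-loaded HEK293 reporter cells serves as signal. Exposure to test compounds lasts 16 h at 37 C in medium containing 1% charcoal/dextran-treated serum.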

For assay [8] the target is unchanged. As to the kind of experiment: qHTS assay for small molecule antagonists of peroxisome proliferator-activated receptor gamma signaling (AID 588537; active = well fitted inhibition curve with a large enough effect in the signal ratio, with a control signal flat, not every such curve was filed as active; the % refers to the signal ratio;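 note: reporter cells co-stimulated with 50 nM rosiglitazone agonist during compound treatment; % of control where 0% means no effect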). The method, boiled down:
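Antagonist mode, beta-lactamase reporter in HEK293; charcoal/dextran FBS 1%; 3000 cells/well, 37 C 6-6.5 h; cpd titration + rosiglitazone 50 nM final, 16 h 37 C; CCF4, 2 h RT; 460/530 nm; Hill fit → IC50, efficacy.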

Assay [9] has as its target Vitamin D3 receptor (Homo sapiens) (UniProt P11473). Description: qHTS assay for small molecule antagonists of vitamin D receptor signaling (AID 588541).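 Note: receptor activated by calcitriol during compound treatment; % is set by controls: 0 for no effect and ±100 for the full control effect.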 A digest of the protocol:
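Antagonist-mode beta-lactamase reporter assay: HEK293T VDR-UAS-bla cells were exposed to titrated compound alongside 1-alpha,25-dihydroxyvitamin D3 at 3 nM final for 16 h. Values were normalized to the 50 nM agonist control and DMSO basal, with IC50 and efficacy from Hill equation fits.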

The target is the same in assay [10]. As to the kind of experiment: qHTS assay for small molecule agonists of vitamin D receptor signaling (AID 588543).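 Note: 0% = DMSO basal and 100% = reference agonist control.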 The method, boiled down:
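β-lactamase reporter, VDR-UAS-bla HEK293T, agonist mode. Cells plated 5 h at 37 °C, compound titration 16 h at 37 °C, CCF4 dye 2 h RT, ratio 460/530 nm. Hill fit → EC50, efficacy vs 50 nM 1α,25-(OH)2D3.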

Assay [11] in a line: qHTS assay for small molecule antagonists of retinoid X receptor alpha signaling (AID 588546).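 Note: cells stimulated with 9-cis-retinoic acid as agonist; % is set by controls: 0 for no effect and ±100 for the full control effect.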 The settings on record: HEK293T RXRa-UAS-bla, beta-lactamase ratio, antagonist mode; measured here: W530 green channel, cytotoxicity proxy. A digest of the protocol: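 Beta-lactamase reporter inhibition, read as CCF4 fluorescence ratio (ex 405, em 460/530 nm) after 2 h at RT. HEK293T UAS-bla cells, 2500/well, were stimulated with 9-cis-RA at 500 or 100 nM final alongside test compound for 18 h at 37 C.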

The target in assay [12] is Thyroid hormone receptor beta (Homo sapiens) (UniProt P10828). Description: qHTS assay for small molecule antagonists of thyroid hormone receptor beta signaling (AID 588547; active = well fitted inhibition curve with a large enough effect in the signal ratio, with a control signal flat, not every such curve was filed as active; the % refers to the signal ratio;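 note: cells stimulated with 0.4 nM T3 agonist during compound exposure; % is set by controls: 0 for no effect and ±100 for the full control effect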). The settings on record: TR-UAS-bla HEK293, beta-lactamase ratio, antagonist mode, 18 h. The method, boiled down: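 Inhibition of T3-driven (0.4nM final) beta-lactamase reporter activity was measured over 0.59 nM to 92 uM compound after 18 h at 37 C. The cells were GripTite HEK293 TR-UAS-bla in charcoal/dextran-stripped serum, with CCF4 ratio read-out and IC50 from Hill fits.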

The nature of assay [13]: qHTS assay for small molecule agonists of the antioxidant response element (ARE) signaling pathway (AID 651741; active = well fitted activation curve with a large enough effect in the signal ratio; the % refers to the signal ratio; note: potency is the fitted concentration of half-maximal effect). The method, boiled down: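 Quantitative HTS in HepG2 cells stably expressing an ARE-beta-lactamase reporter; 16 h compound exposure at 37 C, followed by 2 h room-temperature incubation with LiveBLAzer B/G FRET substrate and fluorescence measurement.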
Assay [14] can be described thus: qHTS assay for small molecule activators of the p53 signaling pathway (AID 651743; active = well fitted activation curve with a large enough effect in the signal ratio, not every such curve was filed as active; the % refers to the signal ratio; note: % of control where 0% means no effect). The settings on record: HCT-116 p53RE-bla, beta-lactamase FRET ratio, 16 h; activation: stronger effect = higher value. A digest of the protocol:
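Read-out is fluorescence intensity from the LiveBLAzer B/G FRET substrate, added for 2 hours at room temperature after HCT-116 p53RE-bla cells had been incubated with compounds for 16 hours at 37 C.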

The nature of assay [15]: qHTS assay for small molecule activators of the nuclear factor-kappa B (NF-kB) signaling pathway (AID 651749; active = well fitted activation curve with a large enough effect in the signal ratio; the % refers to the signal ratio; note: % of control where 0% means no effect). To be noted: NF-kB-bla ME-180 cells, beta-lactamase FRET ratio, 16 h; activation: stronger effect = higher value. The method, boiled down: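 Readout: beta-lactamase reporter driven by an NF-kB response element, detected fluorescently as loss of FRET. Cells were the ME-180 line, treated 16 hr at 37C with pin-transferred compound.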

Assay [16] is described as follows: qHTS assay for environmental chemicals that activate the Aryl hydrocarbon Receptor (AhR) signaling pathway (AID 651777; active = well fitted curve in the direction sought with a large enough effect; an effect the other way counts as inactive or inconclusive; note: % of control where 0% means no effect; nearly all actives have a fitted effect of over 15% in size). To be noted: 1A2-DRE human hepatoma cells, luciferase, 24 h; activation: stronger effect = higher value. The method, boiled down: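 Reporter gene assay: hepatoma cells with DRE/CYP1A2-luciferase, 24 hr compound incubation at 37 C, 5% CO2, luminescence after One-Glo (30 min, RT).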

Assay [17] concerns the target Peroxisome proliferator-activated receptor alpha (Homo sapiens) (UniProt Q07869). As to the kind of experiment: qHTS assay for small molecule agonists of the peroxisome proliferator-activated receptor alpha (PPARalpha) signaling pathway (AID 651778; active = well fitted curve in the direction sought with a large enough effect; an effect the other way counts as inactive or inconclusive; note: % of control where 0% means no effect). To be noted: PathHunter PPARalpha complementation, chemiluminescence, 6 h; stronger effect = higher value. A digest of the protocol: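 Chemiluminescence from complemented enzyme reported PPARalpha activation in cells after 6 hr of compound treatment at 37 C. The detection reagent was incubated for 60 min at room temperature, and compounds were scored as agonists.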

Assay [18] is described as follows: qHTS assay for small molecule agonists of the antioxidant response element (ARE) signaling pathway measured by Nrf2-dependant transcriptional activity - cell viability counter screen (AID 720653; active = well fitted curve in the direction sought with a large enough effect in the repeat runs; an effect the other way counts as inactive or inconclusive; note: % is set by controls: 0 for no effect and ±100 for the full control effect). The settings on record: ARE-bla HepG2 viability, CellTiter-Glo ATP luminescence, 16 h; stronger effect = lower value. The method, boiled down: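 Cytotoxicity counter screen: intracellular ATP quantified by CellTiter-Glo luminescence in the same ARE-bla HepG2 plates, after 16 h compound exposure and a 2 h beta-lactamase substrate step.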

Assay [19] in a line: qHTS assay for cell viability of HEK293 cells (AID 743288; active = well fitted curve in the direction sought with a large enough effect; an effect the other way counts as inactive or inconclusive; note: % is set by controls: 0 for no effect and ±100 for the full control effect; nearly all actives have a fitted effect of over 50% in size). To be noted: ATP luminescence (CellTiter-Glo), 18 h; max response: stronger effect = lower value. A digest of the protocol:
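Environmental chemicals tested in qHTS format against parental HEK293 cells; 18 h treatment, 37 C; read-out ATP luminescence (CellTiter-Glo), 30 min RT development.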

A short description of assay [20]: qHTS assay for cell viability of the p53RE-bla HCT-116 cell line (AID 743292; active = well fitted curve in the direction sought with a large enough effect; an effect the other way counts as inactive or inconclusive; note: % is set by controls: 0 for no effect and ±100 for the full control effect; nearly all actives have a fitted effect of over 55% in size). A digest of the protocol:
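ATP-based luminescence, 16 h compound exposure at 37 C, p53RE-bla HCT-116 cells at 4,000/well.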

A short description of assay [21]: Primary qHTS for Huh7 cytotoxicity: counterscreen for inhibitors of MERS-S pseudotyped particle cell entry (AID 1479147). The settings on record: outcome: dose series up to 57.1 µM unless noted.
Assay [22] can be described thus: Primary qHTS for inhibitors of MERS-S pseudo-typed particle cell entry (AID 1479149). Note: nearly all actives have a fitted effect of over 60% in size. To be noted: outcome: dose series up to 57.1 µM unless noted.
Assay [23] is described as follows: Primary qHTS for Vero E6 cytotoxicity: counterscreen for inhibitors of SARS-S pseudo-typed particle cell entry (AID 1479150). The settings on record: outcome: dose series up to 57.1 µM unless noted.
Assay [24] in a line: Cytotoxicity counterscreen for inhibitors of SARS-CoV-2 cell entry (AID 1645845). Note: nearly all actives have a fitted effect of over 50% in size. To be noted: outcome: dose series up to 57.1 µM unless noted. A digest of the protocol: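 48 h compound treatment (after 1 h preincubation), HEK293-ACE2 cells, 37 C/5% CO2; ATP luminescence endpoint; normalized to cell wells and media blanks.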
For orientation: Counterscreens check selectivity or assay interference.

A short description of assay [25]: Primary qHTS to identify inhibitors of SARS-CoV-2 cell entry (AID 1645846). Note: nearly all actives have a fitted effect of over 45% in size. The settings on record: SARS-CoV-2 pseudovirus cell entry assay, luminescence; activity change, negative = inhibition: at 57.1 µM (top of the series) unless noted. A digest of the protocol:
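HEK293-ACE2 (Expi293F, stable hACE2), 1500 cells/well, o/n 37C; cpd 23 nL pin, 1 h; MLV-PP w/ SARS-CoV-2-S (Wuhan-Hu-1, Δ19 C-term); 48 h 37C; Bright-Glo luminescence; normalized vs S-PP and bald PP.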

Assay [26] concerns the target Glutathione peroxidase 1 (Homo sapiens) (UniProt P07203). As to the kind of experiment: Primary qHTS Assay for Inhibitors of Recombinant Selenoprotein Glutathione Peroxidase 1 (GPX1) (AID 1845191; active = well fitted curve in the direction sought with a large enough effect; an effect the other way counts as inactive or inconclusive; note: % is set by controls: 0 for no effect and ±100 for the full control effect; nearly all actives have a fitted effect of over 65% in size). A digest of the protocol:
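10 nM GPX1 + cpd, 30 min RT; start w/ 1 mM GSH, 0.5 mM cumene hydroperoxide, 0.5 mM NADPH, 100 nM GR, 0.01% BSA; buffer 50 mM Tris-HCl pH 7.5, 2 mM EDTA, 150 mM NaCl; Fl 340/450, 0 & 15 min.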

Assay [27] addresses Phospholipid hydroperoxide glutathione peroxidase GPX4 (Homo sapiens) (UniProt P36969). Description: Primary qHTS Assay for Inhibitors of Recombinant Selenoprotein Glutathione Peroxidase 4 (GPX4) (AID 1845192; active = well fitted curve in the direction sought with a large enough effect; an effect the other way counts as inactive or inconclusive; note: % is set by controls: 0 for no effect and ±100 for the full control effect; nearly all actives have a fitted effect of over 65% in size). A digest of the protocol: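 NADPH consumption, followed by fluorescence at 340/450 nm between 0 and 15 min, reports GPX4 activity via coupled glutathione reductase (100 nM). Enzyme 200 nM was pre-exposed to compound 30 min; 0.5 mM cumene hydroperoxide and 1 mM GSH served as substrates.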

Sequence of Peroxisome proliferator-activated receptor gamma (Homo sapiens) (P37231 whole entry, looked up): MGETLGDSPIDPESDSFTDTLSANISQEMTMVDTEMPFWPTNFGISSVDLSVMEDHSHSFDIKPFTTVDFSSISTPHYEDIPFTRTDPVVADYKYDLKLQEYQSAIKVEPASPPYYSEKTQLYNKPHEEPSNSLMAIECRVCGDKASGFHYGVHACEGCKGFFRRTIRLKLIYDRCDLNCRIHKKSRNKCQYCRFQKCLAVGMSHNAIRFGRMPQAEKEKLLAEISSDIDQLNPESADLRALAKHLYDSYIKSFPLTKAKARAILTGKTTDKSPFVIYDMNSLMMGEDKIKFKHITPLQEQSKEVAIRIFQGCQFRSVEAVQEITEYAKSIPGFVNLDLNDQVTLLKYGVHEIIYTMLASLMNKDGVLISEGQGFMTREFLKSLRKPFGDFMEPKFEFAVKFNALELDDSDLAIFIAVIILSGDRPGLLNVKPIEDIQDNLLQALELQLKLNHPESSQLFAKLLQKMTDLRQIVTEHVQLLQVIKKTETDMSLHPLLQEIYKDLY
Sequence of Vitamin D3 receptor (Homo sapiens) (P11473 whole entry, looked up): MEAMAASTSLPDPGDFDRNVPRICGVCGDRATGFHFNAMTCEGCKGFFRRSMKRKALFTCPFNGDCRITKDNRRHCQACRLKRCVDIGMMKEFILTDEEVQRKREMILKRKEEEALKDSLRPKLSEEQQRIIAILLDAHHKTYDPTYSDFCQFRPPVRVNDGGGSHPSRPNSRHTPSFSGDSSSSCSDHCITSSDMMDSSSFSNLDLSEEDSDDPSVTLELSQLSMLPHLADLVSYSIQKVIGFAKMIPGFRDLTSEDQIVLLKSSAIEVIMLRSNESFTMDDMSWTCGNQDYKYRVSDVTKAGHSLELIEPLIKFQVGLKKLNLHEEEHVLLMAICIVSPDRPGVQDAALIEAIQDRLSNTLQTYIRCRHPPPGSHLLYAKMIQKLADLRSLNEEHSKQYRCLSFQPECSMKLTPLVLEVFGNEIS
Sequence of Bile acid receptor (Homo sapiens) (Q96RI1 whole entry, looked up): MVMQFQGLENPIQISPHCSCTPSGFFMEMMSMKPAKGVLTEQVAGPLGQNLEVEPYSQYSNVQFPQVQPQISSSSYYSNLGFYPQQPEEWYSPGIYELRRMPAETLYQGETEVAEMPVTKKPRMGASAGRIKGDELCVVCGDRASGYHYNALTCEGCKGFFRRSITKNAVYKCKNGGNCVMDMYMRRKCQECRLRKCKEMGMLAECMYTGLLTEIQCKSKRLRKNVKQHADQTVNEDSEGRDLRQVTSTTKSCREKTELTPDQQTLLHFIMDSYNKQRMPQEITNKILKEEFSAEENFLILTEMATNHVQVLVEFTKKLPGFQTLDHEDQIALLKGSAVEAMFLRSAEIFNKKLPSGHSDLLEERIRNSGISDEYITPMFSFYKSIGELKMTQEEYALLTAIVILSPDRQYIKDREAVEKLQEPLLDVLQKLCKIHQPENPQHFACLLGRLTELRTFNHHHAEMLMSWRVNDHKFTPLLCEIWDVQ
Sequence of Peroxisome proliferator-activated receptor delta (Homo sapiens) (Q03181 whole entry, looked up): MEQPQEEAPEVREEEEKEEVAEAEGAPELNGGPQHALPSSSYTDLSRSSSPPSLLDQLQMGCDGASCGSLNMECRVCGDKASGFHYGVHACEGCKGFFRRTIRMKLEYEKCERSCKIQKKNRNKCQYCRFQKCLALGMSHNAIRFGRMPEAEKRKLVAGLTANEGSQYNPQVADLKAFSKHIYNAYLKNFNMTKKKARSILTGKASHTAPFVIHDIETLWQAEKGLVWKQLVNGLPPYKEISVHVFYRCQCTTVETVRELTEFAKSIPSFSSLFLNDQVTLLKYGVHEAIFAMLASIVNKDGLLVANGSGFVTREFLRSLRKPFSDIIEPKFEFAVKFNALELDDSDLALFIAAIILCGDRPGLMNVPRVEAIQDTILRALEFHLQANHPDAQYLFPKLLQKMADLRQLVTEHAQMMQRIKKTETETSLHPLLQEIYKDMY
Sequence of Androgen receptor (Homo sapiens) (P10275 whole entry, looked up): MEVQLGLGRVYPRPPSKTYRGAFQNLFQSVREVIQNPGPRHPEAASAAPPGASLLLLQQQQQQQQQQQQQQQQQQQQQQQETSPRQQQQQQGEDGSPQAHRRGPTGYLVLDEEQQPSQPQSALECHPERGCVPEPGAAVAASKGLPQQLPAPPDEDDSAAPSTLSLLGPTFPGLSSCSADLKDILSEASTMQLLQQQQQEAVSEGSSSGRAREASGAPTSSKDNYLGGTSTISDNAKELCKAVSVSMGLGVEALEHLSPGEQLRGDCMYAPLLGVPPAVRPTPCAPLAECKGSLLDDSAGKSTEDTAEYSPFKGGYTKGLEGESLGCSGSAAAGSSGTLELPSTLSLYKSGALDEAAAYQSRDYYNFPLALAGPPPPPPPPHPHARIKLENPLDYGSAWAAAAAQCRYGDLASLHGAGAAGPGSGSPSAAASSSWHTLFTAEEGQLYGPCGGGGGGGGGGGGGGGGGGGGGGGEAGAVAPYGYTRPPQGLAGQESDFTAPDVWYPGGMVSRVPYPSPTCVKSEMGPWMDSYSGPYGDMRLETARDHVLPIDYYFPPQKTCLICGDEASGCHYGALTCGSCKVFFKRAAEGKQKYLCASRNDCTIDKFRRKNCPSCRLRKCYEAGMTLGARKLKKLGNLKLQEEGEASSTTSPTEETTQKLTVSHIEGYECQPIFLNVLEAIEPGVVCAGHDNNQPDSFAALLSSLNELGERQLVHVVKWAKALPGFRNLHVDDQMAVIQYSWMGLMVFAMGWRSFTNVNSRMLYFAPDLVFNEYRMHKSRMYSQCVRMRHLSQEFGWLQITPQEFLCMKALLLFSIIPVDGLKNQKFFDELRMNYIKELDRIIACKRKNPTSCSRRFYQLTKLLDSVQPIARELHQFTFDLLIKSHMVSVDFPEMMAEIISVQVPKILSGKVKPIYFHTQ
Sequence of Peroxisome proliferator-activated receptor alpha (Homo sapiens) (Q07869 whole entry, looked up): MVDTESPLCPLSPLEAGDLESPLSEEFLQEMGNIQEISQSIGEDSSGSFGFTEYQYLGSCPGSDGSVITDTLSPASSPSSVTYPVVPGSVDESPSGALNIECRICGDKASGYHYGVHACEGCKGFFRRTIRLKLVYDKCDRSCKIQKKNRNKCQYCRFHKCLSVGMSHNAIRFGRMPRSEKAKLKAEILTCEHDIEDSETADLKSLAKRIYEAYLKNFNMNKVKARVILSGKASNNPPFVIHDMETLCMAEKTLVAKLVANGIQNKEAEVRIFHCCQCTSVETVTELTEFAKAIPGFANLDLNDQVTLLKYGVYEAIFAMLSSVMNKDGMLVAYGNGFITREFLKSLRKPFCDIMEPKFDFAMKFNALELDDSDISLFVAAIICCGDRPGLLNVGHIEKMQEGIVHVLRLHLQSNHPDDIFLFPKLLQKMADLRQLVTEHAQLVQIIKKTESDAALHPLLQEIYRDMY
Sequence of Thyroid hormone receptor beta (Homo sapiens) (P10828 whole entry, looked up): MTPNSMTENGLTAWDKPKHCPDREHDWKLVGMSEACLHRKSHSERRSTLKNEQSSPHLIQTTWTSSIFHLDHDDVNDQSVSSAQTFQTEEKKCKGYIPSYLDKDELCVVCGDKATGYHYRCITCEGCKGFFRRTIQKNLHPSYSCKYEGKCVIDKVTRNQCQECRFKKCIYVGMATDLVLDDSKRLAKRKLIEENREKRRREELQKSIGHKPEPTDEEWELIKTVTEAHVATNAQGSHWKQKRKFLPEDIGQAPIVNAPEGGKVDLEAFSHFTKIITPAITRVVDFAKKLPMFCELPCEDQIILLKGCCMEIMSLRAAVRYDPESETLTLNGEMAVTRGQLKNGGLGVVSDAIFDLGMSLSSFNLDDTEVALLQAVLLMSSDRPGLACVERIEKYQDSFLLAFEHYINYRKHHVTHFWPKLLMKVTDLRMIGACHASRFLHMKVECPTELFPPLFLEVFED
Sequence of Glutathione peroxidase 1 (Homo sapiens) (P07203 whole entry, looked up): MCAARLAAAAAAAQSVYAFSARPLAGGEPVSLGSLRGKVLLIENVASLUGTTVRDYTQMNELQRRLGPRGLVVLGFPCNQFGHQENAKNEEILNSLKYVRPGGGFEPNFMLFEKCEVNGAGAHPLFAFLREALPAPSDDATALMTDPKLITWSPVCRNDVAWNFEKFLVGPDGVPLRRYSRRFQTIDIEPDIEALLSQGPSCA
Sequence of Phospholipid hydroperoxide glutathione peroxidase GPX4 (Homo sapiens) (P36969 whole entry, looked up): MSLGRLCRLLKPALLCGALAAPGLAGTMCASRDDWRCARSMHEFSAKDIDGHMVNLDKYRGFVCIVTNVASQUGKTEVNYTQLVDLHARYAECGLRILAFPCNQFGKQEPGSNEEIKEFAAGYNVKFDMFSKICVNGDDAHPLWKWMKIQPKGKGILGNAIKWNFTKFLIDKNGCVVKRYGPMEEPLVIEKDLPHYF

For the molecule `CC(COc1ccc(Oc2ccccc2)cc1)Oc1ccccn1` (centres undefined), the Potency result in [1] was “inactive and 39.8 µM (active)”; in [13], 48.6 µM (active) and 27.3 µM (active). The call in assay [2], in [4], in [7], in assay [9] and in assay [10] was inactive. Moreover, the activation in assay [3] was 0.631% (inactive) and 1.01% (inactive); in assay [14], -3.04% (inactive) and -2.31% (inactive); in assay [15], -1.12% (inactive) and 0.467% (inactive); in assay [16] it was 13% (inactive). Further, the max response is 11.7% and -13.8% in assay [5]; -19.9% and -8.14% in assay [11]; -1.27% (inactive) and -0.944% (inactive) in [17]; 2.4% (inactive) and -4.17% (inactive) in [18]; -1.69% (inactive) and -16.3% (inactive) in [19]. For the same molecule, the Potency result in assay [6], in assay [8], in assay [20], in assay [21], in assay [22] and in [23] was “inactive” in each case. The Potency entry in assay [24], in assay [26] and in assay [27] was “inactive” each time. Besides, the activity change % (negative = inhibition) in [12] is 4.1% (inactive) and -8.02% (inactive). Also, the activity change, negative = inhibition in [25] was -5.43%.

Take `c1ccc2ccccc2c1`: in assay [3], the activation was 2.2% (inactive) and 1.82% (inactive). For the same molecule, in assay [4], the call was inactive. Further, the Potency entry in assay [21], in assay [22], in assay [23], in assay [24] and in assay [25] was “inactive” throughout.
